Test results published in PubChem BioAssay AID1159580 (chemical genetic matrix, 2015).
Screen size: about 5,500 compounds; about 2,000 (36%) were called active. Roughly 18% stayed inconclusive and do not appear here. Cut-off read from the data, not from the text of the source: active = normalized growth mostly below about 0.91 (no sharp cut-off); inconclusive = no clear call, values can overlap the other calls; inactive = mostly above about 0.92. Some of the results follow.

Test: chemical genetic growth profiling, strain panel (AID 1159580);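 note: tested at 20 µM; growth read once vehicle control cultures reached saturation at 30 °C; 1 = growth at the plate median or of vehicle wells; lower values mean less growth of the strain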
Details: S. cerevisiae deletion strains, growth OD

Measured: normalized growth

COC(=O)c1cc([N+](=O)[O-])ccc1S(=O)(=O)Cc1ccc(Cl)cc1
inactive: locus YAR019C, strain CDC15, active compounds read low 0.971 | locus YBL105C, strain PKC1, active compounds read low 0.983 | locus YBR135W, strain CKS1, active compounds read low 0.991 | locus YBR136W, strain MEC1, active compounds read low 0.967 | locus YBR160W, strain CDC28, active compounds read low 0.998 | locus YDL017W, strain CDC7, active compounds read low 0.985 | locus YDL028C, strain MPS1, active compounds read low 0.98 | locus YDL101C, strain DUN1, active compounds read low 0.987 | locus YDL108W, strain KIN28, active compounds read low 0.988 | locus YDL132W, strain cdc53, active compounds read low 0.991 | locus YDL214C, strain PRR2, active compounds read low 0.952 | locus YDR052C, strain DBF4, active compounds read low 0.996 | locus YDR054C, strain cdc34, active compounds read low 0.983 | locus YDR226W, strain ADK1, active compounds read low 0.985 | locus YDR477W, strain SNF1, active compounds read low 0.948 | locus YER123W, strain YCK3, active compounds read low 0.955 | locus YER133W, strain GLC7, active compounds read low 0.956 | locus YFL009W, strain cdc4, active compounds read low 0.99 | locus YFL029C, strain CAK1, active compounds read low 0.974 | locus YFR003C, strain YPI1, active compounds read low 0.992 | locus YFR019W, strain FAB1, active compounds read low 0.974 | locus YFR028C, strain CDC14, active compounds read low 0.981 | locus YGR040W, strain KSS1, active compounds read low 0.941 | locus YGR052W, strain FMP48, active compounds read low 1.04 | locus YGR092W, strain DBF2, active compounds read low 0.946 | locus YHR030C, strain SLT2, active compounds read low 0.937 | locus YHR079C, strain IRE1, active compounds read low 0.97 | locus YHR082C, strain KSP1, active compounds read low 0.995 | locus YHR205W, strain SCH9, active compounds read low 0.98 | locus YIL147C, strain SLN1, active compounds read low 0.981 | locus YJL095W, strain BCK1, active compounds read low 0.966 | locus YJL128C, strain PBS2, active compounds read low 0.967 | locus YJL157C, strain FAR1, active compounds read low 0.964 | locus YJR016C, strain ILV3, active compounds read low 0.993 | locus YJR066W, strain TOR1 (second series), active compounds read low 0.88 | locus YJR066W, strain TOR1, active compounds read low 0.965 | locus YKL048C, strain ELM1, active compounds read low 0.976 | locus YKL067W, strain YNK1, active compounds read low 0.956 | locus YKL101W, strain HSL1, active compounds read low 0.949 | locus YKL193C, strain SDS22, active compounds read low 0.984 | locus YKL203C, strain TOR2, active compounds read low 1 | locus YLR113W, strain HOG1, active compounds read low 0.957 | locus YLR133W, strain CKI1, active compounds read low 0.951 | locus YLR403W, strain SFP1, active compounds read low 0.957 | locus YML070W, strain DAK1, active compounds read low 0.958 | locus YMR001C, strain CDC5, active compounds read low 0.984 | locus YMR205C, strain PFK2 (second series), active compounds read low 0.957 | locus YMR277W, strain FCP1, active compounds read low 0.992 | locus YNL006W, strain LST8, active compounds read low 0.996 | locus YNL020C, strain ARK1, active compounds read low 0.96 | locus YNL161W, strain CBK1, active compounds read low 0.988 | locus YNL183C, strain NPR1, active compounds read low 0.97 | locus YNL207W, strain RIO2, active compounds read low 0.98 | locus YNL222W, strain SSU72, active compounds read low 0.988 | locus YNL307C, strain MCK1 (second series), active compounds read low 0.976 | locus YOL078W, strain AVO1, active compounds read low 0.991 | locus YOL136C, strain PFK27, active compounds read low 0.952 | locus YOR061W, strain CKA2, active compounds read low 0.948 | locus YOR119C, strain RIO1, active compounds read low 0.973 | locus YOR231W, strain MKK1, active compounds read low 0.98 | locus YOR329C, strain SCD5, active compounds read low 0.984 | locus YPL031C, strain PHO85, active compounds read low 0.955 | locus YPL153C, strain RAD53, active compounds read low 0.951 | locus YPL204W, strain HRR25, active compounds read low 0.95 | locus YPL209C, strain IPL1, active compounds read low 0.983 | locus YPL256C, strain CLN2, active compounds read low 0.945 | locus YPR025C, strain CCL1, active compounds read low 0.987 | locus YPR106W, strain ISR1, active compounds read low 0.985 | locus YPR111W, strain DBF20, active compounds read low 0.984 | strain NNK1, active compounds read low 0.982 | strain TSCII, active compounds read low 0.981
